# Data published in PubChem BioAssay AID485358 (National Center for Advancing Translational Sciences (NCATS), 2010).
# “And” between values parts separate entries of the source, which are not always exact repeats. Identical values can stand only once. About 1,800 (0.53%) of roughly 340,000 compounds were called active.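 How the source made its calls: active means activation over 3 SD above normal in the single-dose calcium agonist read (cut at about 30% in these data); inactive means the rest.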 The full list was thinned out, with actives kept by preference.
# Target: D(2) dopamine receptor (Homo sapiens) (UniProt P14416)
# Sequence (P14416 whole entry, looked up): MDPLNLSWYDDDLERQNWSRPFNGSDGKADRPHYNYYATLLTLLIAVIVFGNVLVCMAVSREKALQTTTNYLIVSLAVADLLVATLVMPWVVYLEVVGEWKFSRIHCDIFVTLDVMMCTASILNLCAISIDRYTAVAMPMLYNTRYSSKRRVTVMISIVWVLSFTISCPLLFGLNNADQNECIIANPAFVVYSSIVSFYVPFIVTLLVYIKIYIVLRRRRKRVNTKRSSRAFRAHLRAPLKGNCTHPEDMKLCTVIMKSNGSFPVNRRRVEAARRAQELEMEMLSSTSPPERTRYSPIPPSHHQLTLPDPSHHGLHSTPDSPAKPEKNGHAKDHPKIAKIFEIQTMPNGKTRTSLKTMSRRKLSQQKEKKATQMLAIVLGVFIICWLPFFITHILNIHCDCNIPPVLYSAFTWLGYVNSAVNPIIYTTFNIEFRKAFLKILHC
# Experiment: HTS Assay for Allosteric Agonists of the Human D2 Dopamine Receptor: Primary Screen for Agonists; further: 0% is about no effect
# Conditions: HEK293 T-REx D2 cells, calcium flux agonist mode; at 2 µM; stronger effect = higher value
# How it was run: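 HEK293 Trex D2 cells, tetracycline-induced, o/n 30 C 5% CO2; no-wash Ca dye, RT 30–90 min; 10-cycle baseline, 23 nl cpd added, kinetic Ca read 180 s; agonist hits = positive Ca response.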
row,SMILES,activation
1,CCN(C(=O)Cn1c(=O)nc(-c2ccccc2)c2cc(Cl)ccc21)c1cccc(C)c1,6.7% (inactive)
2,COc1ccccc1NC(=O)CSc1oc(-c2ccco2)nc1S(=O)(=O)c1ccc(Br)cc1,-0.604% (inactive)
3,Cc1ccc(C)c(CN2C(=O)c3ccccc3S(=O)c3ccc(C(=O)N4CCOCC4)cc32)c1 (stereo not drawn),0.908% (inactive)
4,O=C(c1c(Cl)cccc1Cl)N1CCN(c2cccc3[nH]ccc23)CC1,41.5% (active)
5,CCOc1ccccc1N1CCN(C(=O)COc2ccc3c(C)cc(=O)oc3c2)CC1,-0.577% (inactive)
6,Oc1ccc(CN2CCN(c3ncccn3)CC2)cc1,84.4% (active)
7,CC(C)CCN1CCN(C/C=C/c2ccco2)CC1CCO (stereo not drawn),-3.43% (inactive)
8,CCOc1cc2[nH]c(=S)n(CCN3CCCCC3C)c(=O)c2cc1OCC (stereo not drawn),30.2% (active)
9,COc1ccccc1CNC(=O)CCn1c(=O)c2ccccc2n(CC(=O)Nc2ccc(Br)cc2F)c1=O,-0.617% (inactive)
10,Cc1ccc(Cl)cc1NC(=O)CSc1nccn1C,-0.262% (inactive)
11,CN(C)c1ccc(C=C2C(=O)OC3(CCCC3)OC2=O)cc1,-0.32% (inactive)
12,CC(C)OC(=O)C(C#N)c1nc2ccccc2nc1N1CCN(Cc2ccccc2)CC1 (stereo not drawn),0.138% (inactive)
13,O=C(c1ccc2c(c1)N(Cc1ccccc1)C(=O)c1ccccc1S2(=O)=O)N1CCCC1,1.63% (inactive)
14,O=C(NC1CCCCC1)c1ccc2c(=O)n(CC3CCCO3)c(=O)[nH]c2c1 (stereo not drawn),31.5% (active)
15,Cc1ccccc1C(=O)Nc1cc(C)c(O)c(-c2nc3ccccc3o2)c1,-0.387% (inactive)
16,Cc1cccc(OCC(O)CN2CCN(CCN3C(=O)c4cccc5cccc(c45)C3=O)CC2)c1C (stereo not drawn),-0.617% (inactive)
17,CCN1CCN(CCCNC(=O)c2ccc3c(c2)sc2nc(-c4ccc(OC)cc4)cn23)CC1,1.86% (inactive)
18,CCN(CC)CCC(c1ccc2c(c1)OCO2)c1c(OC)cc(OC)c2c(-c3ccccc3)cc(=O)oc12 (stereo not drawn),-1.38% (inactive)
19,CNC(=S)N1CCN(c2ccccn2)CC1,2.09% (inactive)
20,CNCC(O)c1ccc(O)c(O)c1 (stereo not drawn),64.9% (active)
21,COc1cc(OC)cc(C(=O)N[C@H](C(=O)OCC(=O)NC(C)c2ccccc2)C(C)C)c1 (stereo partly drawn),32.6% (active)
22,CS(=O)(=O)N1CCN(CC(=O)NC2CCCC2)CC1,-0.0909% (inactive)
23,COc1cc2[nH]c(=S)n(CCN3CCCCC3C)c(=O)c2cc1OC (stereo not drawn),1.14% (inactive)
24,O=C(c1c(F)cccc1Cl)N1CCN(c2ccccn2)CC1,-0.0487% (inactive)

row,SMILES,activation
1,COc1ccc(NC(=O)NC(C)c2c(-n3cccc3)sc(C)c2C)cc1OC (stereo not drawn),0.829% (inactive)
2,COc1cccc(CNC(=O)C2CCCN(c3ncnc4c3nc3n4CCCCC3)C2)c1 (stereo not drawn),-0.0991% (inactive)
3,Cc1n[nH]c(C)c1S(=O)(=O)N1CCCC(C(=O)Nc2ccc(Br)cc2)C1 (stereo not drawn),0.576% (inactive) and 0.392% (inactive)
4,COc1ccc(C2=NC(c3ccncc3)=Nc3ccc(Br)cc3N2)cc1,2.06% (inactive)
5,CCOc1cccc(CC(=O)N2CCc3c([nH]c4ccccc34)C2c2ccc(F)cc2)c1OCC (stereo not drawn),-0.484% (inactive)
6,CCc1ccccc1NC(=O)c1ccc(F)c(S(=O)(=O)NC2CCCCCC2)c1,0.52% (inactive)
7,O=C(c1ccco1)N1CCN(Cc2cccc(C(F)(F)F)c2)CC1,59.9% (active)
8,Cc1ccc(NC(=O)Cn2nnc3sc4c(c3c2=O)CCC(C)C4)cc1 (stereo not drawn),0.94% (inactive)
9,COc1ccc(N2CCN(Cc3cc(=O)oc4ccc5ccccc5c34)CC2)cc1,48.7% (active)
10,Cn1c(CCN2CCCCCC2)nc2cc(NC(=O)Nc3ccccc3)ccc21,1.58% (inactive)
11,Cc1ccc(CN2CCN(/N=C/c3cccnc3)CC2)c(C)c1,-0.239% (inactive)
12,CC1CCN(c2c(NCc3ccc(C(=O)NCc4ccccc4)cc3)c(=O)c2=O)CC1,-1.43% (inactive)
13,CCc1ccccc1NC(=O)Cn1c(=O)n(-c2cccc(C)c2)c(=O)c2c1c1cc(OC)ccc1n2C,0.643% (inactive)
14,CCc1ccc(CN(Cc2ccco2)C(=O)c2ccccc2Cl)cc1,0.564% (inactive)
15,O=C(CN1CCN(C/C=C/c2ccccc2)CC1)Nc1ccc(F)cc1F,0.754% (inactive)
16,COc1cccc(NC(=O)c2ccc3nc(CCc4ccccc4)oc3c2)c1,0.0569% (inactive)
17,COc1ccc(-c2cn3nc(N4CCC(C(=O)Nc5cccc(C)c5C)CC4)sc3n2)cc1,1.52% (inactive)
18,COc1ccc(N2CCN(Cc3nnc(-c4ccccc4)o3)CC2)cc1,0% (inactive)
19,O=C(CN1CCN(C(=O)c2ccco2)CC1)Nc1ccc(Cl)c(C(F)(F)F)c1,-0.254% (inactive)
20,COc1cccc(OC)c1C(=O)N1CCN(Cc2cccnc2)CC1,1.08% (inactive)
21,Cc1nc2ccc(S(=O)(=O)NC(C(=O)NCc3ccccc3Cl)C(C)C)cc2s1 (stereo not drawn),-0.364% (inactive)
22,O=S(=O)(NCCc1nnc2ccc(SCc3ccc(Cl)cc3Cl)nn12)c1ccccc1,0.55% (inactive)
23,O=C(c1ccco1)N1CCN(C(=O)c2ccc(COc3ccc(F)cc3)o2)CC1,-1.15% (inactive)
24,C=CCSc1nc2c(c(=O)[nH]c(=O)n2C)n1Cc1ccccc1,-0.578% (inactive)

row,SMILES,activation
1,C=CCNC(=O)/C=C/c1ccc(C(C)C)cc1,0.0403% (inactive)
2,CCSc1nnc2c(n1)OC(c1ccc(OCC(=O)O)cc1)Nc1ccccc1-2 (stereo not drawn),-0.918% (inactive)
3,O=C(CN1CCN(c2ccccn2)CC1)NC1CCCCC1,67.6% (active)
4,CCN(CCCNC(=O)CSc1cc(=O)n(C)c2cc(Cl)ccc12)c1cccc(C)c1,0.221% (inactive)
5,Cc1cc(C)cc(NC(=O)CSc2oc(-c3ccccc3)nc2S(=O)(=O)c2ccc(Cl)cc2)c1,-0.364% (inactive)
6,Cc1nc2nc(SCC(=O)NC3CCC(C)CC3)nn2c(C)c1Cc1ccccc1Cl (stereo not drawn),-0.0264% (inactive)
7,CS(=O)(=O)N1CCC(C(=O)N2CCN(c3ccccc3)CC2)CC1,6.31% (inactive)
8,COC(c1ccccc1)c1nnc(CCC(=O)N2CCN(CCOc3ccccc3)CC2)o1 (stereo not drawn),47% (active)
9,Cc1c(Cl)cccc1-c1ccc(CNCCCSc2nnnn2C)o1,0.946% (inactive)
10,COc1cccc(OCc2cc(C(=O)N3CCN(C(=O)c4ccco4)CC3)no2)c1,-0.444% (inactive)
11,Cc1ccccc1N1CCN(CCCOc2ccc3c(C)cc(=O)oc3c2)CC1,80.1% (active)
12,CCOc1cc(-c2cc(-c3ccc(NC(C)=O)cc3)nc(N)c2C#N)ccc1O,0.571% (inactive)
13,Cc1ccc(CN2CCN(c3ncccn3)CC2)c(C)c1,71.3% (active)
14,CCOC(=O)N1CCN(Cc2nc3cc(NC(C)=O)ccc3n2C)CC1,0.585% (inactive)
15,COc1ccccc1NC(=O)C(=O)c1cc(C)n(-c2ccccc2F)c1C,-1.58% (inactive)
16,COc1ccccc1-c1cc2nc(C)c(CCC(=O)O)c(C)n2n1,0.732% (inactive)
17,O=C(Nc1cccc2ccccc12)N1CCN(Cc2ccc3c(c2)OCO3)CC1,5.88% (inactive)
18,CCc1ccc2oc(-c3ccc(C)c(NC(=O)/C=C/c4ccco4)c3)nc2c1,0.62% (inactive)
19,O=C(CSC1CC(=O)N(CCc2ccccc2)C1=O)Nc1ccc(Cl)cc1 (stereo not drawn),49.2% (active)
20,Cc1cc2nc3c(=O)n(Cc4ccccc4)c(=O)[nH]c3nc2cc1N,64.2% (active)
21,Cc1ccc(O)c(-c2cc(C(=O)Nc3c(C)n(C)n(-c4ccccc4)c3=O)[nH]n2)c1,34.8% (active)
22,CCn1c(=O)c(=O)n(CC)c2cc(N3CCCCC3)c(NC(=O)c3ccc(Cl)cc3)cc21,-0.0698% (inactive)
23,Cc1ccccc1OCC(=O)Nc1c(C(=O)Nc2ccccc2F)oc2ccccc12,-0.888% (inactive)
24,CO/N=C/c1cn(-c2ccc(Cl)cc2)nn1,33.3% (active)

row,SMILES,activation
1,CCC(C)NC(=O)CCCc1ccccc1 (stereo not drawn),1.02% (inactive)
2,CCOc1ccc(N(CC)C(=O)c2noc3c2COc2ccc(C)cc2-3)cc1,0.123% (inactive)
3,Cc1cc(C)cc(NC(=O)COc2coc(CN3CCN(c4ccccc4)CC3)cc2=O)c1,5.66% (inactive)
4,COc1ccc(CCNC(=O)C(=O)NCC(c2ccco2)S(=O)(=O)c2cccs2)cc1OC (stereo not drawn),0.136% (inactive)
5,COc1cccc(CNC(=O)C(=O)NCC(c2cccs2)S(=O)(=O)c2ccccc2)c1 (stereo not drawn),17.6% (inactive)
6,Cc1ccccc1OCC(O)CN1CCN(c2ccccn2)CC1 (stereo not drawn),64.7% (active)
7,COc1ccc(-n2c(=O)c3sc4ccccc4c3n(CC(=O)Nc3cccc(C)c3)c2=O)cc1,1.94% (inactive)
8,COc1cc(NS(=O)(=O)c2ccc3c(c2)OCC(C(=O)N2CCCC2)O3)cc(OC)c1 (stereo not drawn),0.531% (inactive)
9,CCC(=O)Nc1ccc2c(c1)nc(CCN1CCN(c3ccccn3)CC1)n2C,78.2% (active)
10,COc1ccc(-c2nc3nc(C)cc(C)n3c2Nc2c(C)cccc2C)cc1,2.98% (inactive)
11,Cc1ccc(CSc2nc3ccsc3c(=O)n2CCC(C)C)cc1,0.237% (inactive)
12,CCOc1ccc(C(=O)N2CCN(CCc3ccccn3)CC2)cc1,0.162% (inactive)
13,CCn1c(=O)c(=O)n(CC)c2cc(N3CCCCC3)c(NC(=O)c3cccc(F)c3)cc21,-0.09% (inactive)
14,CCOC(=O)N1CCN(c2c(NCCN3CCN(c4ccccc4F)CC3)c(=O)c2=O)CC1,10.4% (inactive)
15,Cc1cc(C)cc(NC(=O)Cn2nc(N3CCN(c4ccccc4)CC3)ccc2=O)c1,0.0127% (inactive)
16,Cc1cc(C)c2oc(C(=O)Nc3c(C(=O)Nc4ccccc4)oc4ccccc34)cc(=O)c2c1,0.443% (inactive)
17,CCN(CCCNC(=O)c1ccc2c(c1)NC(=O)CN2C)c1cccc(C)c1,37.3% (active)
18,O=[N+]([O-])c1ccc(N2CCN(CC(O)COc3ccccc3)CC2)cc1 (stereo not drawn),-0.607% (inactive)
19,O=c1cc(CN2CCN(c3cccc(Cl)c3)CC2)c2cc3c(cc2o1)CCCC3,-0.276% (inactive)
20,CC1(c2ccc(Cl)cc2)NC(=O)N(CC(=O)c2ccc3c(c2)OCO3)C1=O (stereo not drawn),6.26% (inactive)
21,CC(CCc1ccccc1)NCC(O)c1cccc([N+](=O)[O-])c1 (stereo not drawn),59.5% (active)
